Source: PubChem BioAssay
Where “and” joins values, the source holds several entries; their conditions need not be identical. Equal entries are not always repeated. Records with an inconclusive call do not appear. Calls of active or inactive are those of the source.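 The calls were made as follows, unless noted: active = normalized viability below 100% at a tested concentration; inactive = the rest.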

Tests used:
[1] = viability loss in pontine glioma line – cell-based, SU-DIPG-XVII, MIPE5.0, CellTiter-Glo, qHTS, dose response (AID 1347060; cut-off not given, nearly all actives have AC50 up to about 26 µM;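 as to AC50: cells exposed to compound for 48 hours before viability readout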); conditions: CellTiter-Glo ATP luminescence
[2] = viability loss in pontine glioma line – cell-based, SU-DIPG-IV, MIPE4.0, CellTiter-Glo, qHTS, dose response (AID 1347063; cut-off not given, nearly all actives have AC50 up to about 30 µM;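 also: compound exposure lasted 48 hours before the viability readout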); conditions: CellTiter-Glo ATP luminescence
[3] = viability loss in pontine glioma line – cell-based, SU-DIPG-XXV, MIPE5.0, CellTiter-Glo, qHTS, dose response (AID 1347065; cut-off not given, nearly all actives have AC50 up to about 26 µM;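 also: cells exposed to compound for 48 hours before ATP readout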); conditions: CellTiter-Glo ATP luminescence
[4] = growth inhibition of DIPG cells – cell-based, MIPE4.0 library, CellTiter-Glo luminescence, qHTS (AID 1347066; cut-off not given, nearly all actives have AC50 up to about 30 µM;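 also: cells exposed to compound for 48 hours before readout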); conditions: SU-DIPG-VI viability, CellTiter-Glo ATP luminescence
[5] = JHH-DIPG-1 glioma cell viability, MIPE5.0 library, CellTiter-Glo luminescence, qHTS (AID 1347067; cut-off not given, nearly all actives have AC50 up to about 26 µM;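 also: cells exposed to compound for 48 hours before readout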); conditions: JHH-DIPG-1 glioma viability, CellTiter-Glo ATP luminescence
[6] = viability loss with induced miR-34 in A549 – imaging, A549 dox-inducible miR-34, nuclei and caspase counts, primary screen (AID 1347080;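 active = compounds whose cell count with miR-34 switched on is under 0.7 times the count with it off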); conditions: A549 miR-34 inducible, Hoechst nuclei count, 48 h
[7] = MELAS cybrid and Rieske KO viability enhancers – cell-based, MELAS cybrids, Rieske KO mouse fibroblasts, CellTiter-Glo, primary screen (AID 1508586;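 active = mean z-score across replicates of 1.96 or higher in either the MELAS or the Rieske mutant cell line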;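 also: z relative to plate mean and SD of compound and empty wells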); conditions: low glucose
[8] = growth inhibition of DIPG cells – cell-based, MIPE5.0 library, qHTS (AID 1347068; cut-off not given, nearly all actives have IC50 up to about 30 µM;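 as to IC50: cells exposed to compound for 48 hours before viability readout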); conditions: SU-DIPG-XXV viability
[9] = compounds altering HSF1 focus formation in cells – imaging, Selleck Cancer Library (AID 1347162; in the data active = plate-normalised HSF1 focus index below about 0.46); conditions: human cells, HSF1 nuclear foci imaging, at 10 µM; SSMD: measured here: HSF1 foci SSMD mean; cell count: measured here: cell number; plate-normalised HSF1 focus index: stronger effect = lower value
[10] = drug combination growth inhibition, ovarian cancer – cell-based, oncology-focused library, rucaparib conditional, profiling panel (AID 1508598); conditions: patient-derived ovarian cancer cells, CellTiter-Glo viability, 144 h, stronger effect = lower value
[11] = viability loss in pontine glioma line – cell-based, SU-DIPG-XIII, MIPE5.0, CellTiter-Glo, qHTS, dose response (AID 1347064; cut-off not given, nearly all actives have AC50 up to about 23 µM;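 as to AC50: cells exposed to compound for 48 hours before the viability read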); conditions: CellTiter-Glo ATP luminescence
[12] = stronger effect = lower value, cell number ratio, induced over uninduced
[13] = measured here: relative caspase fold change +Dox/-Dox
[14] = measured here: total cells with miR-34 induction, stronger effect = lower value
[15] = measured here: total cells without miR-34 induction
[16] = MELAS cybrid survival, CellTiter-Glo 48 h, stronger effect = higher value
[17] = Rieske KO mouse fibroblast survival, CellTiter-Glo 72 h
[18] = at 0.000305 µM, OCI-C5x cells, with rucaparib 10 µM, 100% = cells with rucaparib alone
[19] = at 0.000305 µM, OCI-C5x cells, without rucaparib
[20] = at 0.000305 µM, OCI-P5x cells, with rucaparib 20 µM, 100% = cells with rucaparib alone
[21] = at 0.000305 µM, OCI-P5x cells, without rucaparib
[22] = at 0.00122 µM, OCI-C5x cells, with rucaparib 10 µM, 100% = cells with rucaparib alone
[23] = at 0.00122 µM, OCI-C5x cells, without rucaparib
[24] = at 0.00122 µM, OCI-P5x cells, with rucaparib 20 µM, 100% = cells with rucaparib alone
[25] = at 0.00122 µM, OCI-P5x cells, without rucaparib
[26] = at 0.00488 µM, OCI-C5x cells, with rucaparib 10 µM, 100% = cells with rucaparib alone
[27] = at 0.00488 µM, OCI-C5x cells, without rucaparib
[28] = at 0.00488 µM, OCI-P5x cells, with rucaparib 20 µM, 100% = cells with rucaparib alone
[29] = at 0.00488 µM, OCI-P5x cells, without rucaparib
[30] = at 0.0195 µM, OCI-C5x cells, with rucaparib 10 µM, 100% = cells with rucaparib alone
[31] = at 0.0195 µM, OCI-C5x cells, without rucaparib
[32] = at 0.0195 µM, OCI-P5x cells, with rucaparib 20 µM, 100% = cells with rucaparib alone
[33] = at 0.0195 µM, OCI-P5x cells, without rucaparib
[34] = at 0.0781 µM, OCI-C5x cells, with rucaparib 10 µM, 100% = cells with rucaparib alone
[35] = at 0.0781 µM, OCI-C5x cells, without rucaparib
[36] = at 0.0781 µM, OCI-P5x cells, with rucaparib 20 µM, 100% = cells with rucaparib alone
[37] = at 0.0781 µM, OCI-P5x cells, without rucaparib
[38] = at 0.313 µM, OCI-C5x cells, with rucaparib 10 µM, 100% = cells with rucaparib alone
[39] = at 0.313 µM, OCI-C5x cells, without rucaparib
[40] = at 0.313 µM, OCI-P5x cells, with rucaparib 20 µM, 100% = cells with rucaparib alone
[41] = at 0.313 µM, OCI-P5x cells, without rucaparib
[42] = at 1.25 µM, OCI-C5x cells, with rucaparib 10 µM, 100% = cells with rucaparib alone
[43] = at 1.25 µM, OCI-C5x cells, without rucaparib
[44] = at 1.25 µM, OCI-P5x cells, with rucaparib 20 µM, 100% = cells with rucaparib alone
[45] = at 1.25 µM, OCI-P5x cells, without rucaparib
[46] = at 5 µM, OCI-C5x cells, with rucaparib 10 µM, 100% = cells with rucaparib alone
[47] = at 5 µM, OCI-C5x cells, without rucaparib
[48] = at 5 µM, OCI-P5x cells, with rucaparib 20 µM, 100% = cells with rucaparib alone
[49] = at 5 µM, OCI-P5x cells, without rucaparib

N#Cc1ccc(COC[C@H]2O[C@@H](n3c(NCc4ccc(Cl)c(Cl)c4)nc4c(N)ncnc43)[C@H](O)[C@@H]2O)cc1
active: AC50 [1] 14.8 µM | AC50 [2] 2.35 µM | AC50 [3] 18.6 µM | AC50 [5] 18.6 µM
inactive: outcome [4]

COc1cc2ncnc(Nc3cccc(Cl)c3)c2cc1OC
active: AC50 [1] 13.2 µM | AC50 [2] 18.7 µM | AC50 [3] 20.9 µM
2650 and 1830 and 6990: cell count [6, 14]
2060 and 1800 and 7760: cell count [6, 15]
inactive: fold change [6, 12] 1.29 and 1.02 and 0.9 | z-score [7, 16] -0.433
0.693 and 0.941 and 0.779: fold change [6, 13]
0.126: z-score [7, 17]

O=c1ccn([C@@H]2O[C@H](CO)[C@@H](O)[C@@H]2F)c(=O)[nH]1
inactive: outcome [1] | outcome [2] | outcome [3] | outcome [4] | outcome [5] | outcome [8]

Clc1ccc2ncc(-c3cccc(NC4CNC4)n3)n2c1
active: AC50 [2] 26.4 µM
inactive: outcome [1] | outcome [5] | outcome [8]

CNC(=O)c1cc(COc2nnc(Nc3ccc(Cl)cc3)c3ccoc23)ccn1
inactive: fold change [6, 12] 0.883 | z-score [7, 16] -0.151 | viability [10, 18] 113% | viability [10, 19] 111% | viability [10, 20] 105% | viability [10, 21] 114% | viability [10, 22] 109% | viability [10, 23] 117% | viability [10, 24] 102% | viability [10, 25] 109% | viability [10, 26] 108% | viability [10, 27] 113% | viability [10, 28] 102% | viability [10, 29] 108% | viability [10, 30] 105% | viability [10, 31] 105% | viability [10, 32] 104% | viability [10, 33] 109% | viability [10, 34] 109% | viability [10, 35] 110% | viability [10, 36] 101% | viability [10, 37] 109% | viability [10, 38] 108% | viability [10, 39] 113% | viability [10, 40] 103% | viability [10, 41] 111% | viability [10, 42] 106% | viability [10, 43] 114% | viability [10, 45] 108% | viability [10, 46] 114% | viability [10, 47] 128% | viability [10, 48] 103% | viability [10, 49] 109%
active: AC50 [1] 16.6 µM | AC50 [2] 20.9 µM | AC50 [5] 5.9 µM | plate-normalised HSF1 focus index [9] 0.266 | viability [10, 44] 98.5%
0.512: z-score [7, 17]
4310: cell count [9]
5140: cell count [6, 14]
5820: cell count [6, 15]
0.896: fold change [6, 13]
-14.1: SSMD [9]

O=C(Nc1nc2cccc(-c3ccc(CN4CCS(=O)(=O)CC4)cc3)n2n1)C1CC1
0.426: fold change [6, 13]
active: AC50 [1] 14.8 µM | AC50 [2] 29.6 µM | AC50 [3] 9.34 µM
6290: cell count [6, 14]
inactive: fold change [6, 12] 0.924 | z-score [7, 16] -0.57
6810: cell count [6, 15]
-1.33: z-score [7, 17]

CC(C)(O)CC(=O)NCCn1ccc2ncnc(Nc3ccc(Oc4cccc(C(F)(F)F)c4)c(Cl)c3)c21
active: AC50 [1] 18.6 µM | AC50 [2] 26.4 µM | AC50 [3] 26.3 µM | AC50 [5] 20.9 µM | IC50 [8] 23.5 µM
inactive: fold change [6, 12] 0.965 | z-score [7, 16] -0.328
8420: cell count [6, 15]
0.83: z-score [7, 17]
0.647: fold change [6, 13]
8120: cell count [6, 14]

CS(=O)(=O)N1CCc2c(-c3cnc(N)nc3)nc(N3CCOCC3)nc21
active: AC50 [1] 1.86 µM | AC50 [2] 0.148 µM | AC50 [11] 1.18 µM | AC50 [3] 0.525 µM | IC50 [8] 0.934 µM | z-score [7, 16] 3.23 | viability [10, 26] 96.5% | viability [10, 34] 87.7% | viability [10, 38] 91.8% | viability [10, 42] 75.9% | viability [10, 44] 66.8% | viability [10, 45] 97% | viability [10, 46] 39.2% | viability [10, 47] 56% | viability [10, 48] 16% | viability [10, 49] 16.9%
3180: cell count [6, 14] | cell count [6, 15]
7210: cell count [9]
-1.3: z-score [7, 17]
0.485: fold change [6, 13]
inactive: fold change [6, 12] 0.998 | plate-normalised HSF1 focus index [9] 0.883 | viability [10, 18] 100% | viability [10, 19] 117% | viability [10, 20] 117% | viability [10, 21] 109% | viability [10, 22] 103% | viability [10, 23] 117% | viability [10, 24] 115% | viability [10, 25] 111% | viability [10, 27] 111% | viability [10, 28] 113% | viability [10, 29] 112% | viability [10, 30] 106% | viability [10, 31] 125% | viability [10, 32] 115% | viability [10, 33] 111% | viability [10, 35] 115% | viability [10, 36] 112% | viability [10, 37] 110% | viability [10, 39] 105% | viability [10, 40] 109% | viability [10, 41] 107% | viability [10, 43] 118%
-3.29: SSMD [9]

O=C(O)/C(S)=C/c1ccc(I)cc1
inactive: outcome [1] | outcome [11] | outcome [3]

N#C/C(=C1/Nc2ccccc2S1)c1ccnc(OCc2ccc(CN3CCOCC3)cc2)n1
active: AC50 [1] 14.8 µM | AC50 [2] 0.0209 µM | AC50 [11] 14.8 µM | AC50 [4] 0.743 µM | AC50 [5] 20.9 µM
